From PubChem BioAssay (NCATS) come the findings set out here.

Experiment [1] has as its target Alpha-galactosidase (Coffea arabica) (UniProt Q42656). Nature of the experiment: Counterscreen for Glucocerebrosidase Inhibitors: qHTS Assay for Coffee Bean alpha-Galactosidase at pH 4.5 (AID 957; active means well fitted curve in the direction sought with a large enough effect; an effect the other way counts as inactive or inconclusive;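 further: plate controls were enzyme alone for no effect and no enzyme for full effect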). An outline of the steps: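 Coffee bean alpha-galactosidase 2 nM, substrate 4-MU-alpha-Gal 80 uM, pH 4.5 citrate/Tween-20, 20 min RT. Cpd titration 0.7 nM–77 uM. Stop pH 10, fluorescence 365/440 nm; Hill-equation AC50.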
(The purpose of a counterscreen is to sort out artefacts and off-target activity.)

For experiment [2] the target is unchanged. Nature of the experiment: Counterscreen for Glucocerebrosidase Inhibitors: qHTS Assay for Coffee Bean alpha-Galactosidase at pH 5.9 (AID 998; active means well fitted curve in the direction sought with a large enough effect; an effect the other way counts as inactive or inconclusive;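 further: plate controls were uninhibited enzyme for no effect and no-enzyme basal signal for full effect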). In short, it runs like this:
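Compounds were titrated from 0.7 nM to 77 uM against green coffee bean alpha-galactosidase (2 nM) using 80 uM fluorogenic 4-methylumbelliferyl substrate. After 20 min at room temperature, reactions were stopped at pH 10 and read by fluorescence.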

Experiment [3] is described as follows: Validation screen for inhibitors of Lassa infection (AID 463096). Further: on the % scale 0 is the no-effect control and ±100 the full control effect.
Experiment [4] can be described thus: Inducers of the Endoplasmic Reticulum Stress Response (ERSR) in human glioma: Validation (AID 504836; active means well fitted curve in the direction sought with a large enough effect; an effect the other way counts as inactive or inconclusive; further: 0% is about no effect). An outline of the steps: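 ERSR induction read as luciferase luminescence (Bright-Glo, 10 min at room temperature) in stably transfected human U87-MG glioma cells exposed to compounds for 16 h, using GRP78 as sensor.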
Experiment [5] can be described thus: qHTS for Inhibitors of the Functional Ribonucleoprotein Complex (vRNP) of Lassa (LASV) Arenavirus: LASV Primary Screen - GLuc reporter signal (AID 1347082; calls by dose curve; tested in HEK293 reporter line; further: on the % scale 0 is the no-effect control and ±100 the full control effect; nearly all actives have a fitted effect of over 60% in size).
Experiment [6] is described as follows: qHTS for Inhibitors of the Functional Ribonucleoprotein Complex (vRNP) of Lassa (LASV) Arenavirus: Viability assay - alamar blue signal for LASV Primary Screen (AID 1347083; calls by dose curve; tested in HEK293 reporter line; further: nearly all actives have a fitted effect of over 80% in size; further: potency means the concentration at half of the fitted maximal effect). For orientation: Quantitative high-throughput screening tests each substance at several concentrations.
Experiment [7] can be described thus: qHTS for Inhibitors of the Functional Ribonucleoprotein Complex (vRNP) of Lymphocytic Choriomeningitis Arenaviruses (LCMV): Viability assay - alamar blue signal for LCMV Primary Screen (AID 1347085; calls by dose curve; tested in HEK293 reporter line; further: nearly all actives have a fitted effect of over 80% in size; further: potency means the concentration at half of the fitted maximal effect).
In experiment [8] the target is Nucleoprotein (Lymphocytic choriomeningitis virus (strain Armstrong)) (UniProt P09992). Nature of the experiment: qHTS for Inhibitors of the Functional Ribonucleoprotein Complex (vRNP) of Lymphocytic Choriomeningitis Arenaviruses (LCMV): LCMV Primary Screen - GLuc reporter signal (AID 1347086). Further: nearly all actives have a fitted effect of over 70% in size. Further: potency means the concentration at half of the fitted maximal effect. On activity change, negative = inhibition: on the % scale 0 is the no-effect control and ±100 the full control effect.
For experiment [9], the system named is CRL-7250. In words: qHTS assay to identify novel small-molecules to repurpose for Merkel cell carcinoma treatment (AID 1296009; active means well fitted curve in the direction sought with a large enough effect; an effect the other way counts as inactive or inconclusive; further: nearly all actives have a fitted effect of over 60% in size). The settings on record: MCC and control cell lines, CellTiter-Glo viability, 72 h; series mostly up to 92 µM. In short, it runs like this: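 72 hr, 37 degree celsius; NPC 8-pt / MIPE 11-pt dose response; compound pinned in DMSO; CellTiter-Glo, 10 min RT, luminescence; normalized to no-cell and DMSO controls.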

Experiment [10] can be described thus: Cytotoxicity counterscreen for inhibitors of SARS-CoV-2 cell entry (AID 1645845). Further: nearly all actives have a fitted effect of over 50% in size. An outline of the steps: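 48 h compound treatment (after 1 h preincubation), HEK293-ACE2 cells, 37 C/5% CO2; ATP luminescence endpoint; normalized to cell wells and media blanks.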
The nature of experiment [11]: Primary qHTS to identify inhibitors of SARS-CoV-2 cell entry (AID 1645846). Further: nearly all actives have a fitted effect of over 45% in size. Further: potency means the concentration at half of the fitted maximal effect. The settings on record: activity change, negative = inhibition: at 57.1 µM (top of the series) unless noted. An outline of the steps: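 Inhibition of spike-mediated entry was scored in human ACE2-transfected Expi293F cells. Particles were MLV-pseudotyped with Wuhan-Hu-1 S carrying a 19-aa C-terminal deletion; signal was luciferase after two days, scaled between spike PP and fusion-protein-free PP.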

Results filed as inconclusive are left out. Calls of active or inactive are those of the source. Unless noted, the call rests on the fitted dose curve.

Chain of Nucleoprotein (Lymphocytic choriomeningitis virus (strain Armstrong)) (P09992 whole entry, looked up): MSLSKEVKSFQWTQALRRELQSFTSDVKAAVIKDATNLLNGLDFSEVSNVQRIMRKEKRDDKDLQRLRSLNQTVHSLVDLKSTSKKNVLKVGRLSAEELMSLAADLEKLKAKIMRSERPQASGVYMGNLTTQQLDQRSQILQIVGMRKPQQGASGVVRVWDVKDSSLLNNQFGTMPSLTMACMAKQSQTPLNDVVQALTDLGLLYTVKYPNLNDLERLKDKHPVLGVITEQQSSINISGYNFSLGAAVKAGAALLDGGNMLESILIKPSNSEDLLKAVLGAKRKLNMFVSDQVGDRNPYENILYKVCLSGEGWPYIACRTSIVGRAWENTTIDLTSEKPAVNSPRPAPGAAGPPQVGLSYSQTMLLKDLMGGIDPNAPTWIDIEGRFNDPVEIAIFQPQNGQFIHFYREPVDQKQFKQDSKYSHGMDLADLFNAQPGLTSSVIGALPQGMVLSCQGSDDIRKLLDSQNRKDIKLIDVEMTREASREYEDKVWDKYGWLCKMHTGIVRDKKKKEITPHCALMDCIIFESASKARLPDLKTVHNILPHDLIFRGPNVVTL
Chain of Alpha-galactosidase (Coffea arabica) (Q42656 whole entry, looked up): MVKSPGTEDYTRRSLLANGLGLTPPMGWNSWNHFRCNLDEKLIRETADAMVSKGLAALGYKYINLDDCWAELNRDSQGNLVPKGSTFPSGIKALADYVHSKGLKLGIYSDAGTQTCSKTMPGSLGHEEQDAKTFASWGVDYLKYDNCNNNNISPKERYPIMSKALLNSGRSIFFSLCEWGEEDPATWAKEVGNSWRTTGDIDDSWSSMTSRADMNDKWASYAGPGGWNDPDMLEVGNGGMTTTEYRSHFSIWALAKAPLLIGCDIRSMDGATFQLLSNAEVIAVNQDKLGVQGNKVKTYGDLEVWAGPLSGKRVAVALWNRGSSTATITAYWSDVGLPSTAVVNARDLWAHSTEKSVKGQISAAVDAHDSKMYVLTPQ

Take `COc1ccccc1N1CCN(CCN(C(=O)C2CCCCC2)c2ccccn2)CC1`: the outcome in experiment [1], in [2] and in experiment [4] was inactive. Besides, the Potency result in experiment [3], in experiment [5], in [6], in experiment [7], in [8] and in [9] was “inactive” throughout.

`O=C(O)C1CCCN(CCC=C(c2ccccc2)c2ccccc2)C1` (stereo not given): the Potency entry in experiment [3], in experiment [5], in experiment [6], in experiment [7], in [8] and in experiment [10] was “inactive” in each case. The Potency result in experiment [9] was “inactive”. Besides, the call in [4] was inactive. Also, in [11], the activity change, negative = inhibition is -1.36%.

Turning to `CC(Cc1ccc(O)c(O)c1)(NN)C(=O)O` (stereo not given), the Potency result in [5], in [6], in experiment [7], in [8], in experiment [10] and in experiment [9] was “inactive” each time. The activity change, negative = inhibition in experiment [11] is -34.1%.

Consider `COC1CCC(C(=O)c2ccc3nc4c(cc3c2)CCCO4)CC1` (stereo not given), for which the Potency result in [5], in experiment [6], in experiment [7], in experiment [8], in experiment [11] and in experiment [9] was “inactive” each time.

With `CC1=C(C(=O)Nc2cc3cn[nH]c3cc2F)C(c2ccc(C(F)(F)F)cc2)CC(=O)N1` (stereo not given), the Potency entry in experiment [5], in experiment [6], in experiment [7], in experiment [8], in experiment [10] and in experiment [9] was “inactive” throughout. Moreover, the activity change, negative = inhibition in [11] was -23.5%.

With `O=C(c1cncc(Br)c1)N1CCC(N2CCCC2)CC1`, the Potency entry in experiment [5], in experiment [6], in experiment [7], in experiment [8], in [10] and in experiment [11] was “inactive” throughout. Also, the Potency entry in experiment [9] was “inactive”.

As to `O=C(Nc1nc2ccccc2n1CCN1CCOCC1)c1cccc([N+](=O)[O-])c1`, in experiment [4], the result was inactive. The Potency result in [5], in experiment [6], in experiment [7], in [8], in experiment [10] and in experiment [9] was “inactive” in each case. For the same compound, the activity change, negative = inhibition in experiment [11] is -0.348%.

For `O=C(CN1C(=O)C2(CCCC2)NC[C@H]1c1cc(F)cc(F)c1)Nc1ccc2c(c1)C[C@@]1(C2)C(=O)Nc2ncccc21`, the Potency result in [5], in experiment [6], in experiment [7], in experiment [8], in [10] and in [9] was “inactive” in each case. In addition, the activity change, negative = inhibition in experiment [11] is -13.1%.

Take `COc1ccc2c(OCc3nnc4ccc(-c5ccccc5)nn34)ccnc2c1`: the Potency result in experiment [5], in experiment [6], in [7], in [8], in experiment [10] and in experiment [9] was “inactive” in each case. For the same compound, in experiment [11], the activity change, negative = inhibition is -13.2%.

`COc1ccc2cc(-c3nc(-c4ccc(S(C)=O)cc4)[nH]c3-c3ccncc3)ccc2c1` (stereo not given): the Potency result in experiment [5] and in [9] was “inactive” each time. Further, the Potency was 24.3 µM (active) in experiment [6], 4.85 µM (active) in experiment [7], 17.2 µM (active) in experiment [8] and 31.6 µM (active) in experiment [11].

Take `CC1CNc2c(cccc2S(=O)(=O)N[C@@H](CCCN=C(N)N)C(=O)N2CC[C@@H](C)C[C@@H]2C(=O)O)C1` (stereo not given in full): the Potency entry in experiment [5], in [6], in experiment [7], in experiment [8], in [10] and in experiment [9] was “inactive” each time. Further, in experiment [11], the activity change, negative = inhibition is -11.7%.
